Assay results from PubChem BioAssay (Tox21).
Where “and” joins values, the source holds several entries; their conditions need not be identical. Equal entries are not always repeated. Records with an inconclusive call do not appear. A call without a number means that no potency is given here. A structure can be active in one record and inactive in another. Calls of active or inactive are those of the source. Unless noted, the call rests on the fitted dose curve; in most records, active means well fitted curve in the direction sought with a large enough effect in the repeat runs; inconclusive means weak or mixed curves; inactive means no such curve, though single readings can be large; an effect the other way counts as inactive or inconclusive.

Experiments:
[1] = qHTS assay for small molecules that induce genotoxicity in human embryonic kidney cells expressing luciferase-tagged ATAD5 (AID 651632); further: nearly all actives have a fitted effect of over 15% in size
Procedure, shortened: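 Cells were seeded at 2,000 per well, dosed with compound, and incubated 16 hr at 37C in 5% CO2. Luciferase activity was then quantified after a 30 min room-temperature incubation with Amplite.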

[2] = qHTS assay for small molecule agonists of the p53 signaling pathway - cell viability (AID 651633; calls by dose curve;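 further: p53RE-bla HCT reporter cells with a stable beta-lactamase p53 reporter; series mostly up to about 83 µM; nearly all actives have a fitted effect of over 30% in size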)
Procedure, shortened: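 p53RE-bla cells were treated with compound for 16 hours at 37 C. Cytotoxicity was then measured as CellTiter-Glo luminescence after 30 min at room temperature.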

[3] = qHTS assay for small molecules that induce genotoxicity in human embryonic kidney cells expressing luciferase-tagged ATAD5 - cell viability (AID 651634; calls by dose curve; further: nearly all actives have a fitted effect of over 25% in size)
Procedure, shortened: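 Cells (HEK293T, luciferase-tagged ATAD5) are seeded at 2,000 per well, dosed with compound or DMSO vehicle, and incubated 15.5 hr at 37C and 5% CO2. CellTiter-Fluor is added for 30 min before fluorescence is measured.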

[4] = qHTS assay for small molecule disruptors of the mitochondrial membrane potential - cell viability (AID 720634; calls by dose curve; further: nearly all actives have a fitted effect of over 20% in size; further: potency means the concentration at half of the fitted maximal effect)
Procedure, shortened: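 Cytotoxicity was measured by ATP quantitation in HepG2 wells that had first been treated with compound for 1 hr and stained with m-MPI dye; CellTiter-Glo incubation was 30 min at room temperature.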

[5] = qHTS assay for small molecule disruptors of the mitochondrial membrane potential (AID 720635); further: potency means the concentration at half of the fitted maximal effect
Procedure, shortened: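 HepG2 cells exposed to compound 1 hr at 37C, then Mito-MPS dye 30 min. Ratio read of aggregate (540/590 nm) versus monomer (490/535 nm) fluorescence.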

[6] = qHTS assay to test for compound auto fluorescence at 590 nm (red) in HepG2 cells (AID 720674)
Procedure, shortened: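 HepG2 cells, 2,000 per well in MEM with 10% FBS, attached overnight at 37 C, then got 23 nL compound or DMSO. After 1 hr at 37 C, 5% CO2, red fluorescence was read at 540/590 nm against Rose Bengal sodium as reference.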

[7] = qHTS assay to test for compound auto fluorescence at 460 nm (blue) in HEK293 cells (AID 720678)
Procedure, shortened: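 Measured: blue fluorescence (Ex 405/Em 460 nm) of compound-treated HEK293 cells, incubated overnight at 37C with 5% CO2 and scaled to triamterene equivalents.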

[8] = qHTS assay to test for compound auto fluorescence at 590 nm (red) in HEK293 cells (AID 720679)
Procedure, shortened: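 Using HEK293 cells at 2,000 per well, the screen added 23 nL of each compound after cell attachment and incubated overnight (37C, 5% CO2). The plate reader then captured red-label fluorescence, Ex/Em 540/590nm.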

[9] = qHTS assay to test for compound auto fluorescence at 535 nm (green) in HepG2 cells (AID 720675)
[10] = qHTS assay for small molecule agonists of the p53 signaling pathway (AID 651631; calls by dose curve; further: nearly all actives have a fitted effect of over 15% in size)
Procedure, shortened: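 Beta-lactamase reporter activity under p53 response elements was quantified in HCT-116 cells by FRET fluorescence, following 16 h incubation with test compounds at 37 °C and 2 h substrate development at room temperature.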

SMILES | Potency [1] | Potency [2] | Potency [3] | Potency [4] | Potency [5] | outcome [6] | outcome [7] | outcome [8] | outcome [9] | Potency [10]
CC(C)Oc1cc(-n2nc(C(C)(C)C)oc2=O)c(Cl)cc1Cl | inactive | inactive | inactive | 12 µM (active) and 54.5 µM (active) | 24 µM (active) and 43.3 µM (active) | inactive | inactive | inactive | – | –
O=C(NC(=O)c1c(F)cccc1F)Nc1ccc(Cl)cc1 | inactive | inactive | inactive | inactive | inactive | inactive | inactive | inactive | inactive | –
C[C@]12CCC(=O)C[C@@H]1CC[C@@H]1[C@@H]2CC[C@]2(C)[C@@H](O)CC[C@@H]12 | – | inactive | inactive | – | – | inactive | inactive | inactive | inactive | inactive
ClC1C(Cl)C(Cl)C(Cl)C(Cl)C1Cl (configuration not stated) | – | inactive | inactive | inactive | – | inactive | inactive | inactive | – | inactive
Cc1c(COC(=O)[C@@H]2[C@H](/C=C(\Cl)C(F)(F)F)C2(C)C)cccc1-c1ccccc1 | inactive | – | inactive | inactive | 26.7 µM (active) and 34.3 µM (active) | inactive | inactive | inactive | inactive | –
COP(=S)(OC)Oc1ccc([N+](=O)[O-])cc1 | – | inactive | – | inactive and 54.5 µM (active) | 34.4 µM (active) | inactive | inactive | inactive | inactive | inactive
S=C1NCCN1 | – | inactive | inactive | – | – | inactive | inactive | inactive | – | inactive
CCc1cccc(CC)c1N(COC)C(=O)CCl | inactive | inactive | inactive | inactive | – | inactive | inactive | inactive | inactive | –
Brc1ccc(Oc2cc(Br)c(Br)cc2Br)c(Br)c1 | inactive | inactive | – | inactive | 4.86 µM (active) and 8.7 µM (active) | inactive | inactive | inactive | inactive | –
Oc1ccc(-c2ccccc2)cc1 | inactive | inactive | – | 53.8 µM (active) and 48.6 µM (active) | 24 µM (active) and 13.7 µM (active) | inactive | inactive | inactive | inactive | –
CCC(C)(c1ccc(O)cc1)c1ccc(O)cc1 | inactive | inactive | inactive | inactive | 7.69 µM (active) and 9.69 µM (active) | inactive | inactive | inactive | inactive | –
CCCCCc1cc(O)cc(O)c1 | inactive | inactive | – | 61.1 µM (active) | 9.73 µM (active) and 7.7 µM (active) | inactive | inactive | inactive | inactive | –
C#CCOS(=O)OC1CCCCC1Oc1ccc(C(C)(C)C)cc1 (configuration not stated) | inactive | inactive | – | inactive and 3.86 µM (active) | 15.4 µM (active) and 24.3 µM (active) | inactive | inactive | inactive | – | –
Nc1c(Cl)cc([N+](=O)[O-])cc1Cl | inactive | inactive | inactive | 24.3 µM (active) | 24.5 µM (active) and 4.33 µM (active) | inactive | inactive | inactive | inactive | –
CCCCC(CC)COC(=O)Cl (configuration not stated) | inactive | inactive | inactive | – | – | inactive | inactive | inactive | inactive | –
